The record followed here is PubChem BioAssay (EPA / NIEHS).

Structures are written as SMILES. Results filed as inconclusive are left out. Calls of active or inactive are those of the source. The calls were made as follows: active = hit-call score of the fitted dose curve at least 0.9, where 1 is the maximum; inconclusive = response in the unintended direction; inactive = score below 0.9.

One may read the AC50 as the concentration at which the activity in the assay is half-maximal.

Assay [1] has as its system rat Adrenergic, Alpha 1B Receptor (Adra1B), gene 24173. The assay is described as follows: NVS_GPCR_rAdra1B: NovaScreen (NVS) G Protein-Coupled Receptor Assay for rat Adrenergic, Alpha 1B Receptor (Adra1B) (AID 2283297). The procedure, abridged: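 Rat liver membranes, radioligand displacement with filter-based scintillation detection, 1 h incubation. Primary screen in duplicate at 25 uM; actives retested in concentration series; activity relative to DMSO.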

Assay [2] has as its target rat Adrenergic Receptor, Alpha 2 (Adra2), Non-selective Binding, Adra2a (gene 25083) (UniProt P22909). In words: NVS_GPCR_rAdra2_NonSelective: NovaScreen (NVS) G Protein-Coupled Receptor Assay for rat Adrenergic Receptor, Alpha 2 (Adra2), Non-selective Binding (AID 2283299). The method, boiled down:
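Rat cortical membranes, radioligand competitive displacement read by filter-based scintillation counting 1.25 hours after dosing. Primary screen in duplicate at 25 uM; actives followed up in concentration series.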

The target in another assay is Adra2b (gene 24174) (UniProt P19328). In words: NVS_GPCR_rmAdra2B: NovaScreen (NVS) G Protein-Coupled Receptor Assay for hybird cells Adrenergic, Alpha 2B Receptor (Adra2B) (AID 2283306). The procedure, abridged:
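Radioligand filter-binding assay on membrane proteins from neuroglioma/blastoma hybrid cells (rodent), 1 h after dosing; scintillation counting, loss of signal vs DMSO. Primary screen in duplicate at 25 uM, actives then run in concentration series.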

In assay [3] the target is rat Neurokinin-1 Receptor (NK1), Tacr1 (gene 24807) (UniProt P14600). The assay is described as follows: NVS_GPCR_rNK1: NovaScreen (NVS) G Protein-Coupled Receptor Assay for rat Neurokinin-1 Receptor (NK1) (AID 2283309). The method, boiled down: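 Rat submaxillary gland membranes; radioligand displacement read by filter-based scintillation counting after 1 h. Primary screen in duplicate at 25 uM; actives retested in concentration series; loss of binding fitted versus DMSO.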
rat Neurokinin-1 Receptor (NK1), Tacr1 (gene 24807), sequence (P14600 whole entry, looked up): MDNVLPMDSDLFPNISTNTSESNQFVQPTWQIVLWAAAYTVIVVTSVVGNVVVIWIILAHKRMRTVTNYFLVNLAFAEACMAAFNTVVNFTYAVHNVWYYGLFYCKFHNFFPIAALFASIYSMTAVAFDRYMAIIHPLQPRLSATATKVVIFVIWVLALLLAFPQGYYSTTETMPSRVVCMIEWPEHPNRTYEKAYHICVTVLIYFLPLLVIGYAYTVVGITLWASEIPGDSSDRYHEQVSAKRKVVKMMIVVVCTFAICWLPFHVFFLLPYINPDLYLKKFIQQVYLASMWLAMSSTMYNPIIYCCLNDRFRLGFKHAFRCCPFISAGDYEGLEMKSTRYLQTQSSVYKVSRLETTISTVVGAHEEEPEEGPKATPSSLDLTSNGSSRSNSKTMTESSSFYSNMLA

For assay [4], the target named is human Neonicotinoid receptor (NNR), CHRNA2 (gene 1135) (UniProt Q15822). In words: NVS_LGIC_hNNR_NBungSens: NovaScreen (NVS) Ligand-Gated Ion Channel Assay for human Neonicotinoid receptor (NNR) (AID 2283313). The procedure, abridged:
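Radioligand displacement on human neuroblastoma membranes, 2 h, filter-based scintillation counting. Primary screen in duplicate at 25 uM; chemicals passing threshold (e.g. 30% inhibition) run singleton concentration-response to 50 uM; loss of binding fitted versus DMSO.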

In assay [5] the target is rat Neonicotinoid receptor (NNR), Chrna7 (gene 25302) (UniProt Q05941). The assay is described as follows: NVS_LGIC_rNNR_BungSens: NovaScreen (NVS) Ligand-Gated Ion Channel Assay for rat Neonicotinoid receptor (NNR) (AID 2283315). The method, boiled down: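 Radioligand displacement binding on rat cortical membranes, 2.5 h incubation, filtration and scintillation counting. Loss of specific binding fitted relative to DMSO.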
rat Neonicotinoid receptor (NNR), Chrna7 (gene 25302), sequence (Q05941 whole entry, looked up): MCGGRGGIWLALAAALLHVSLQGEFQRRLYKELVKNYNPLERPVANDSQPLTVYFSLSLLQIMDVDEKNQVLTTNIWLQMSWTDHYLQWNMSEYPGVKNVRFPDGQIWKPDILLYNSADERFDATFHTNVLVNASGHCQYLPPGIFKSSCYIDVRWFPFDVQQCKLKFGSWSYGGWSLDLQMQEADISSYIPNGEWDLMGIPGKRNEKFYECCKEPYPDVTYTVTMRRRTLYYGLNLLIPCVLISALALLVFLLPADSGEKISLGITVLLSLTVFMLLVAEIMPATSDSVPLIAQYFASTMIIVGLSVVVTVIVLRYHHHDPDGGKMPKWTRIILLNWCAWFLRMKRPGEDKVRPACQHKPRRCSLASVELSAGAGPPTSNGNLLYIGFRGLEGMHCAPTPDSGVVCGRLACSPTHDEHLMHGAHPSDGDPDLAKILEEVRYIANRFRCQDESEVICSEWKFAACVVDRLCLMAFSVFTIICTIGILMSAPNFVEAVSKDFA

Assay [6] deals with rat Opioid Receptor, Non-selective Binding, Oprm1 (gene 25601) (UniProt P33535). In words: NVS_GPCR_rOpiate_NonSelective: NovaScreen (NVS) G Protein-Coupled Receptor Assay for rat Opioid Receptor, Non-selective Binding (AID 2283318). The method, boiled down: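 Rat forebrain membranes, cell-free radioligand binding with filter-based scintillation counting, read 1.5 h after dosing. Primary screen in duplicate at 25 uM; actives retested in concentration series. Loss of signal versus DMSO baseline scored.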
rat Opioid Receptor, Non-selective Binding, Oprm1 (gene 25601), sequence (P33535 whole entry, looked up): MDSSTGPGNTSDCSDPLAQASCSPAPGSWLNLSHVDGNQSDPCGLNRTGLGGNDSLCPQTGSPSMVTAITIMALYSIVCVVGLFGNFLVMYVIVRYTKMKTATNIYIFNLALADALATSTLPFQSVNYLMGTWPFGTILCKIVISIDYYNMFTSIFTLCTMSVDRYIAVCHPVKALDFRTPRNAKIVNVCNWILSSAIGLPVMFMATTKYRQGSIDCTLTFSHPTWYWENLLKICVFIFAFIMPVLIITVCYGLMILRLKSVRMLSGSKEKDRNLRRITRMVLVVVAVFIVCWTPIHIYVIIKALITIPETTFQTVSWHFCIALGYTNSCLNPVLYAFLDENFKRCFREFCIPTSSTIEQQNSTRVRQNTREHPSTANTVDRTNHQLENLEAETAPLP

In assay [7] the target is Voltage-dependent N-type calcium channel subunit alpha-1B (Rattus norvegicus) (UniProt Q02294). In words: NVS_IC_rCaChN: NovaScreen (NVS) Ion Channel Assay for rat Calcium Channel, Type N (CaChN) (AID 2283317).
The target of assay [8] is rat Adrenergic Receptor, Beta (Adrb), Non-selective Binding, Adrb1 (gene 24925) (UniProt P18090). The assay is described as follows: NVS_GPCR_rAdrb_NonSelective: NovaScreen (NVS) G Protein-Coupled Receptor Assay for rat Adrenergic Receptor, Beta (Adrb), Non-selective Binding (AID 2283298). The procedure, abridged:
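Non-selective beta-adrenergic radioligand binding in rat cortical membranes, 1 h incubation, filter-based scintillation read-out. Primary screen 25 uM in duplicate; hits retested in concentration-response up to 50 uM, DMSO baseline.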

The target of assay [9] is rat Corticotropin Releasing Factor Receptor (CRF), Crhr1 (gene 58959) (UniProt P35353). In words: NVS_GPCR_rCRF: NovaScreen (NVS) G Protein-Coupled Receptor Assay for rat Corticotropin Releasing Factor Receptor (CRF) (AID 2283300). The method, boiled down: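 Rat cortical membranes used as receptor source in a radioligand competitive displacement binding assay; scintillation read 2 h after dosing. Primary screen run in duplicate at 25 uM; loss of signal versus DMSO baseline indicates binding.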

Assay [10] addresses rat Histamine Receptor (H3), Hrh3 (gene 85268) (UniProt Q9QYN8). In words: NVS_GPCR_rH3: NovaScreen (NVS) G Protein-Coupled Receptor Assay for rat Histamine Receptor (H3) (AID 2283303). The method, boiled down:
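Rat forebrain membranes incubated 1 h with compound; radioligand displacement measured by filter-based scintillation counting. Single-concentration duplicates at 25 µM, then concentration-response up to 50 µM, relative to DMSO.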

For assay [11], the target named is Metabotropic glutamate receptor 1 (Rattus norvegicus) (UniProt P23385). The assay is described as follows: NVS_GPCR_rmMGluR1: NovaScreen (NVS) G Protein-Coupled Receptor Assay for rat Glutamate Metabotropic Receptor 1 (MGluR1) (AID 2283305). The method, boiled down: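 Rat cerebellum membrane preparation, radioligand displacement binding read by filter-based scintillation counting 1 hour after dosing. Initial duplicate single-point screen at 25 uM, then concentration-response up to 50 uM; loss of signal versus DMSO baseline scored.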
Metabotropic glutamate receptor 1 (Rattus norvegicus), sequence (P23385 whole entry, looked up): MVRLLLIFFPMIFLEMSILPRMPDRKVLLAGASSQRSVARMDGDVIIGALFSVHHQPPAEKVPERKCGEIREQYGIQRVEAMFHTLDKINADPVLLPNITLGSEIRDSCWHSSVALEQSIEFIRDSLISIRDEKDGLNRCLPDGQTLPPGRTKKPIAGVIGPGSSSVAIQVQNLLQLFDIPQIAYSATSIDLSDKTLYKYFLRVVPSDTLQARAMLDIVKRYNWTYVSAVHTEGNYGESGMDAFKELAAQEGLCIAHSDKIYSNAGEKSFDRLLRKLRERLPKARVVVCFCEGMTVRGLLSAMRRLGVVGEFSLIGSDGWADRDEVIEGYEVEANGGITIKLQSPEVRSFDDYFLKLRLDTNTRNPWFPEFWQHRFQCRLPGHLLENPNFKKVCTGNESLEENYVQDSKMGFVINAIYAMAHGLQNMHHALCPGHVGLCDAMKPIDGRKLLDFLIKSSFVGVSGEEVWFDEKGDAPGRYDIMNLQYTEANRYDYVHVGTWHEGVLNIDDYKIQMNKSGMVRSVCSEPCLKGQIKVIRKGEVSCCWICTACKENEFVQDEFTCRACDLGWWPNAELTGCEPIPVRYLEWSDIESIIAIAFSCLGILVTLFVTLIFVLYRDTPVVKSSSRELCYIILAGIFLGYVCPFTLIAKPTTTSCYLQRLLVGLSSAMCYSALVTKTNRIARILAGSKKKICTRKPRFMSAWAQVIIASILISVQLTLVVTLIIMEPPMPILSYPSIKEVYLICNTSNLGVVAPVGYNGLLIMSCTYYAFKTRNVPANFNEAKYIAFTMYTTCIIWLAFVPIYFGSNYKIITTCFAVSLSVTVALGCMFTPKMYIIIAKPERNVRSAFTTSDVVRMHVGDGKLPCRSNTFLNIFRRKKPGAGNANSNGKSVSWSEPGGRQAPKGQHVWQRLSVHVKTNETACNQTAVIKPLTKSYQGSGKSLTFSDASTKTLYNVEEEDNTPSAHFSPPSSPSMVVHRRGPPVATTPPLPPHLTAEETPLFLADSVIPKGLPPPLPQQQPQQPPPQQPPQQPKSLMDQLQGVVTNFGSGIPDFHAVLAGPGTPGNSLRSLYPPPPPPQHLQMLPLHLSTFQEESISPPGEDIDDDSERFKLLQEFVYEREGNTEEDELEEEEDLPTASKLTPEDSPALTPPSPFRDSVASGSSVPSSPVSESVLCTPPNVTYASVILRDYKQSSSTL

For assay [12], the target named is rat Glutamate Metabotropic Receptor 5 (MGluR5), Grm5 (gene 24418) (UniProt P31424). The assay is described as follows: NVS_GPCR_rmMGluR5: NovaScreen (NVS) G Protein-Coupled Receptor Assay for rat Glutamate Metabotropic Receptor 5 (MGluR5) (AID 2283307). The method, boiled down:
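Rat whole-brain membrane preparation; filter-based radioligand binding read by scintillation counting, 1.5 h after dosing. Single-point screen at 25 uM in duplicate; hits over threshold (e.g. 30% inhibition) retested in concentration-response up to 50 uM; loss of signal vs DMSO.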

Assay [13] has as its target rat Neurotensin Receptor (NTS), Ntsr1 (gene 366274) (UniProt P20789). The assay is described as follows: NVS_GPCR_rNTS: NovaScreen (NVS) G Protein-Coupled Receptor Assay for rat Neurotensin Receptor (NTS) (AID 2283308). The method, boiled down:
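Rat forebrain membranes; radioligand binding with competitive displacement, read by filter-based scintillation counting 1 h after dosing. Primary screen in duplicate at 25 uM; actives (e.g., 30% inhibition) rerun in concentration-response up to 50 uM, loss-of-signal versus DMSO.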

Assay [14] deals with rat Neurokinin-3 Receptor (NK3), Tacr3 (gene 24808) (UniProt P16177). In words: NVS_GPCR_rNK3: NovaScreen (NVS) G Protein-Coupled Receptor Assay for rat Neurokinin-3 Receptor (NK3) (AID 2283310). The method, boiled down:
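Rat cortical membranes; radioligand binding with filtration and scintillation counting, 2 h after dosing. Primary screen in duplicate at 25 uM, then concentration-response up to 50 uM; loss of binding signal relative to DMSO.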

The target in assay [15] is rat Opioid Receptor, Non-selective Sodium (Na+) Binding, Oprm1 (gene 25601) (UniProt P33535). In words: NVS_GPCR_rOpiate_NonSelectiveNa: NovaScreen (NVS) G Protein-Coupled Receptor Assay for rat Opioid Receptor, Non-selective Sodium (Na+) Binding (AID 2283311). The procedure, abridged: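 Rat forebrain membranes, radioligand displacement with filter scintillation counting, 1.5 h incubation. Screened in duplicate at 25 µM; hits then run in concentration-response up to 50 µM; loss of binding fitted versus DMSO.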
rat Opioid Receptor, Non-selective Sodium (Na+) Binding, Oprm1 (gene 25601), sequence (P33535 whole entry, looked up): as the sequence (P33535 whole entry, looked up) above

Assay [16] has as its target rat Somatostatin Receptor (SST), Sstr1 (gene 25033) (UniProt P28646). In words: NVS_GPCR_rSST: NovaScreen (NVS) G Protein-Coupled Receptor Assay for rat Somatostatin Receptor (SST) (AID 2283314). The method, boiled down: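 Rat forebrain membranes; radioligand displacement read by filter-based scintillation counting 1 h after dosing. Primary screen in duplicate at 25 uM. Actives (e.g., 30% inhibition) were rerun as concentration-response to 50 uM max and fitted against DMSO.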

The subject of another assay is NCBI gene 24521. The assay is described as follows: NVS_IC_rKATPCh: NovaScreen (NVS) Ion Channel Assay for rat Potassium Channel, ATP-Sensitive (KATPCh) (AID 2283319). The procedure, abridged: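 Rat cortical membranes; radioligand binding at ATP-sensitive K channel site, filter-based scintillation counting 2 h after dosing. Single-point duplicate screen at 25 uM, hits rerun in concentration-response up to 50 uM; loss of signal versus DMSO.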

Assay [17] concerns the target rat Vasopressin 1 Receptor (V1), Avpr1a (gene 25107) (UniProt P30560). In words: NVS_GPCR_rV1: NovaScreen (NVS) G Protein-Coupled Receptor Assay for rat Vasopressin 1 Receptor (V1) (AID 2283316). The procedure, abridged:
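Radioligand binding on rat liver membranes, 1.5 h incubation, filter-based scintillation counting. Single 25 uM screen in duplicate; chemicals meeting threshold (e.g. 30% inhibition) run in concentration-response up to 50 uM.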

Assay [18] addresses rat Gamma-Aminobutyric Acid Type B Receptor (GABBR), Gabbr1 (gene 81657) (UniProt Q9Z0U4). The assay is described as follows: NVS_GPCR_rGABBR: NovaScreen (NVS) G Protein-Coupled Receptor Assay for rat Gamma-Aminobutyric Acid Type B Receptor (GABBR) (AID 2283301). The method, boiled down:
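Radioligand displacement on rat cortical membranes, 1 h, filter-based scintillation counting. Primary screen at 25 uM in duplicate; compounds passing threshold re-tested in concentration-response up to 50 uM; loss of binding fitted against DMSO.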

rat Adrenergic Receptor, Alpha 2 (Adra2), Non-selective Binding, Adra2a (gene 25083), sequence (P22909 whole entry, looked up): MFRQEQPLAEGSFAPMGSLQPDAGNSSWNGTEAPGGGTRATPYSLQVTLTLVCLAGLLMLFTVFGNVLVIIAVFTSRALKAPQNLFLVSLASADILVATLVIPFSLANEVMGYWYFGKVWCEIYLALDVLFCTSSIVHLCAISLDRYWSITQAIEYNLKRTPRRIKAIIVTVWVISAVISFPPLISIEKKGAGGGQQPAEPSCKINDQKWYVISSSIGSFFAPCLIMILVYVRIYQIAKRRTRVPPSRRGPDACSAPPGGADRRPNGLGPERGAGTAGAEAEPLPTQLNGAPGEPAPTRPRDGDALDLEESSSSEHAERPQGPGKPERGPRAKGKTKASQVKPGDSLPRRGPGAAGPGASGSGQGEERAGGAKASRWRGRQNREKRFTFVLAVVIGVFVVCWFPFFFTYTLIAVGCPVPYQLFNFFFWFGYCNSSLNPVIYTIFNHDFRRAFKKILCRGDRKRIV
rat Somatostatin Receptor (SST), Sstr1 (gene 25033), sequence (P28646 whole entry, looked up): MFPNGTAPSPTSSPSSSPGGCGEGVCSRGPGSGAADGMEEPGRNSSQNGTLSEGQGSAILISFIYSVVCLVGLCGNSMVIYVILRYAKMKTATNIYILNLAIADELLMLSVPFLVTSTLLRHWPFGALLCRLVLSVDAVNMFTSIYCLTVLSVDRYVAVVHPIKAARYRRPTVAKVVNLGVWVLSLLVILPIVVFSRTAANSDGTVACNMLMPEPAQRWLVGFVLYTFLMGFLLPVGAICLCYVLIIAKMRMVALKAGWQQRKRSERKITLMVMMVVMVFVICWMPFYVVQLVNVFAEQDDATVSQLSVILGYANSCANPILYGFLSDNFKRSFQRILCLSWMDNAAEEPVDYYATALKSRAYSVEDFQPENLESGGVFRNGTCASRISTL
Adra2b (gene 24174), sequence (P19328 whole entry, looked up): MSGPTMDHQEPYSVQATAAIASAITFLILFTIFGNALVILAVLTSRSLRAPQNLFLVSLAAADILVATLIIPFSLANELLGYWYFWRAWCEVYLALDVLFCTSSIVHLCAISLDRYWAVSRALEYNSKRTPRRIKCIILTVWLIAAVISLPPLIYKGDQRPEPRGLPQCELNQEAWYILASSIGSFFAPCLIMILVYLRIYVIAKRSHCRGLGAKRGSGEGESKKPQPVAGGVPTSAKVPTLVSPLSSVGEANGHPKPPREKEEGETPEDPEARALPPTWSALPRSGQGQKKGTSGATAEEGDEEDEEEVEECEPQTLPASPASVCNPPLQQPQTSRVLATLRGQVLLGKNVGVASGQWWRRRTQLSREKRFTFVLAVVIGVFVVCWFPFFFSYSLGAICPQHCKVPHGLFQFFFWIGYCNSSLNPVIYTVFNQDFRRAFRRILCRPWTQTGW
rat Histamine Receptor (H3), Hrh3 (gene 85268), sequence (Q9QYN8 whole entry, looked up): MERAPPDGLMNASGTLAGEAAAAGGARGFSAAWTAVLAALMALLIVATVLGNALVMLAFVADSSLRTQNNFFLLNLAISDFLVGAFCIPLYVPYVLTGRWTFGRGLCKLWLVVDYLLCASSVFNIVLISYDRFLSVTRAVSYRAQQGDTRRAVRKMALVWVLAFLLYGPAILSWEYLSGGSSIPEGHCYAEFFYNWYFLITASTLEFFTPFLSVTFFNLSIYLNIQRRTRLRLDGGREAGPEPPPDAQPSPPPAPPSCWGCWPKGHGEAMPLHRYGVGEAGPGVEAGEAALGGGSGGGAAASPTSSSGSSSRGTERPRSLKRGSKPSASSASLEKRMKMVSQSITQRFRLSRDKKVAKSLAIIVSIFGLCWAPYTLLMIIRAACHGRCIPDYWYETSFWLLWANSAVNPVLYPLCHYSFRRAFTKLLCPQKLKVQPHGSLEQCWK
rat Vasopressin 1 Receptor (V1), Avpr1a (gene 25107), sequence (P30560 whole entry, looked up): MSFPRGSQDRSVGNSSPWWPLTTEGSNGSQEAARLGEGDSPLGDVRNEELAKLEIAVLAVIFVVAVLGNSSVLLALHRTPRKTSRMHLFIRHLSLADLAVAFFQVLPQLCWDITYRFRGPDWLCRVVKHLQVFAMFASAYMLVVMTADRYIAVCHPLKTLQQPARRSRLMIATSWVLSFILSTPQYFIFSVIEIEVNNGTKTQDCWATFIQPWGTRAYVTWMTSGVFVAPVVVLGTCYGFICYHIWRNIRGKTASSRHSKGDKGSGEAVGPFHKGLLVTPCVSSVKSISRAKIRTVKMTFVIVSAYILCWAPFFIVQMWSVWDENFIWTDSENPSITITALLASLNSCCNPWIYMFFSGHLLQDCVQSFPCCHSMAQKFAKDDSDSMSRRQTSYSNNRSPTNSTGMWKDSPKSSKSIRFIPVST

With `CCN1CCC2(CC1)COc1cc3c(cc12)N(C(=O)c1ccc(-c2ccc(-c4nnc(C)o4)cc2C)cc1)CC3`, the half-maximal activity concentration (AC50) is 10.9 µM (active) in [1]; 18.6 µM (active) in assay [2]; 10.1 µM (active) with Adra2b (gene 24174); 10.7 µM (active) in [3]; 5.41 µM (active) in assay [4]; 21.2 µM (active) in [5]. Further, the call in assay [6] was inactive.

For the molecule `O=c1[nH]c(=O)[nH]c(=O)[nH]1`, the result in assay [7] and in assay [6] was inactive.

For the molecule `C=C(C)C(=O)[O][Sn]([CH2]CCC)([CH2]CCC)[CH2]CCC`, the AC50 in assay [1] is 4.59 µM (active); in [8] it was 20.5 µM (active); in assay [2], 3.25 µM (active); in assay [10], 25 µM (active); in assay [11], 4.13 µM (active); with Adra2b (gene 24174) it was 3.08 µM (active). In addition, the AC50 in assay [12] is 18.1 µM (active); in assay [14], 1.4 µM (active); in [15], 8.6 µM (active); in assay [16], 12.8 µM (active); in assay [6], 4.13 µM (active). The outcome (in [9]; in assay [13]; in the assay on NCBI gene 24521) was inactive.

Consider `O=C(O)C(F)(F)C(F)(F)C(F)(F)C(F)(F)C(F)(F)C(F)(F)F`, for which the AC50 in assay [17] was 39.2 µM (active).

`C[C@@H]1C[C@@H]([C@H](O)CC2CC(=O)NC(=O)C2)C(=O)[C@@H](C)C1`: the call in assay [3] and in assay [5] was inactive.

Turning to `COc1cc2c(cc1OC)[C@@]13CCN4CC5=CCO[C@H]6CC(=O)N2[C@H]1[C@H]6[C@H]5C[C@H]43`, the AC50 in assay [5] was 25 µM (active).

With `O=C(O)C(Cl)(Cl)Cl`, the half-maximal activity concentration (AC50) in assay [17] is 1.6 µM (active).

For `CC(=O)[O][Hg][c]1ccccc1`, the AC50 in assay [1] is 3.43 µM (active); in assay [2], 3.96 µM (active); in assay [18] it was 38.5 µM (active); in [10] it was 40.2 µM (active); in [11] it was 10.8 µM (active); with Adra2b (gene 24174), 11.9 µM (active). The AC50 in assay [14] was 16.8 µM (active); in assay [15] it was 30 µM (active); in assay [16] it was 5.92 µM (active); in assay [6], 31.9 µM (active). Further, in assay [12], the molecule was classed as inactive.

`Cc1ccccc1N`: the AC50 in assay [16] is 10.8 µM (active).

With `COc1cc(-c2ccc(N)c(OC)c2)ccc1N`, in the assay with Adra2b (gene 24174), the AC50 was 15.5 µM (active).

As to `CCC(=O)C(CC(C)N(C)C)(c1ccccc1)c1ccccc1` (centres undefined), the values for the half-maximal activity concentration (AC50) (in [2]; with Adra2b (gene 24174)) were 12 µM (active) and 6.79 µM (active), respectively.

For the molecule `O=C1C2(Cl)C3(Cl)C4(Cl)C(Cl)(Cl)C5(Cl)C3(Cl)C1(Cl)C5(Cl)C24Cl` (centres undefined), the molecule was classed as inactive in [18].
